# Experimental data taken from the antibiotic and cytotoxicity screens of Wong et al. (2023).
# Among all 39,000 compounds or so, about 3,300 (8.5%) were called active. This excerpt belongs to a sample that is enriched for actives.
# Test system: HepG2
# Test: cytotoxicity call (relative viability < 0.9)
# Conditions: 10 µM
row,SMILES,cytotoxicity call
1,C[C@@H]1CN([C@H](C)CO)C(=O)c2ccccc2-c2ccccc2CO[C@H]1CN(C)C(=O)Nc1ccc(-c2ccccc2)cc1,active
2,c1ccc2c(c1)Cn1nnnc1-2,inactive
3,C[C@H]1CN([C@@H](C)CO)C(=O)c2cc(NS(C)(=O)=O)ccc2O[C@@H]1CN(C)Cc1ccc(C(F)(F)F)cc1,inactive
4,C[C@@H]1CN([C@@H](C)CO)S(=O)(=O)c2ccc(Br)cc2O[C@H]1CN(C)C(=O)c1ccccc1F,inactive
5,COCC(=O)Nc1ccc2c(c1)C(=O)N(C)[C@H]1CC[C@@H](CC(=O)NC3Cc4ccccc4C3)O[C@@H]1CO2,inactive
6,COc1ccc([Si](C)(C)[C@H]2[C@H](CCn3cc([C@H](O)c4ccccc4)nn3)O[C@@]3(C(=O)N(Cc4cccc(N5CCC5=O)c4)c4ccccc43)[C@@H]2C)cc1,inactive
7,Cc1ccc(S(=O)(=O)Nc2ccc3c(c2)CC(=O)N([C@H](C)CO)C[C@H](C)[C@@H](CN(C)Cc2ccc(-c4ccccc4)cc2)O3)cc1,active
8,COc1ccc(S(=O)(=O)N(C)C[C@@H]2OCCCC[C@H](C)Oc3ccc(NC(=O)NC4CCCCC4)cc3C(=O)N([C@@H](C)CO)C[C@H]2C)cc1,inactive
9,CC(C)NC(=O)N(C)C[C@H]1Oc2c(NC(=O)NC3CCCCC3)cccc2C(=O)N([C@H](C)CO)C[C@H]1C,inactive
10,C[C@H]1CN([C@@H](C)CO)C(=O)c2cc(NS(=O)(=O)c3cccs3)ccc2O[C@@H]1CN(C)Cc1ccc(Oc2ccccc2)cc1,inactive
11,C[C@@H]1CN([C@H](C)CO)C(=O)Cc2cc(NC(=O)Cc3cn(C)c4ccccc34)ccc2O[C@H]1CN(C)Cc1ccc(C(=O)Nc2ccccc2N)cc1,inactive
12,COCc1cn(CC[C@@H]2CC[C@H](NC(=O)CCN3CCCCC3)[C@@H](CO)O2)nn1,inactive
13,C[C@@H]1CCCCO[C@@H](CN(C)C(=O)Nc2cccc3ccccc23)[C@@H](C)CN([C@H](C)CO)C(=O)c2cc(NC(=O)c3ccncc3)ccc2O1,inactive
14,Cc1cc(C(=O)Nc2cccc3c2O[C@@H](CN(C)C(=O)Nc2ccc4c(c2)OCO4)[C@@H](C)CN([C@@H](C)CO)C3=O)n(C)n1,active
15,C[C@@H]1CN([C@@H](C)CO)C(=O)c2cc(NS(=O)(=O)c3ccc(Cl)cc3)ccc2O[C@@H](C)CCCCO[C@@H]1CN(C)Cc1ccc(C(F)(F)F)cc1,inactive
16,COc1ccc(S(=O)(=O)Nc2ccc3c(c2)C(=O)N([C@@H](C)CO)C[C@@H](C)[C@@H](CN(C)Cc2ccc(C(F)(F)F)cc2)OCCCC[C@H](C)O3)cc1,inactive
17,Cc1noc(C)c1NC(=O)Nc1cccc2c1O[C@@H](CN(C)S(C)(=O)=O)[C@H](C)CN([C@H](C)CO)C2=O,inactive
18,Cc1ccc(NC2=CC(=O)C[C@H](c3ccc(Cl)cc3)C2)cc1,inactive
19,Cc1ccc(S(=O)(=O)NCCC(=O)N2CCOCCOCCOCC2)cc1,inactive
20,Cl.N#Cc1ccc2[nH]cc(CCCCN3CCN(c4ccc5oc(C(N)=O)cc5c4)CC3)c2c1,active

row,SMILES,cytotoxicity call
1,O=C(Cc1ccccc1)NCCN1CCOCC1,inactive
2,NCCN1C(=O)c2[nH]nc(-c3ccccc3)c2[C@H]1c1ccccc1,active
3,CC(C)CC#Cc1cnc2c(c1)C(=O)N([C@H](C)CO)C[C@@H](C)[C@H](CN(C)S(=O)(=O)c1cccs1)O2,inactive
4,Clc1ccc(C(Cn2ccnc2)OCc2c(Cl)cccc2Cl)c(Cl)c1.O=[N+]([O-])O (stereo not given),inactive
5,COCC#Cc1ccc2c(c1)O[C@H](CN(C)Cc1ccccc1F)[C@@H](C)CN([C@H](C)CO)S2(=O)=O,inactive
6,Cc1noc(C)c1S(=O)(=O)Nc1ccc2c(c1)C(=O)N([C@@H](C)CO)C[C@@H](C)[C@@H](CN(C)S(=O)(=O)c1ccc(Cl)cc1)O2,inactive
7,S=C1NCN(CCc2ccccc2)CN1,inactive
8,Cn1cc(-c2[nH]c3cc(NC(=O)[C@H](N)C4CCCCC4)cc4c3c2C=NNC4=O)cn1,active
9,COc1ccc(S(=O)(=O)Nc2ccc3c(c2)C(=O)N([C@H](C)CO)C[C@H](C)[C@H](CN(C)Cc2ccc(Cl)c(Cl)c2)OCCCC[C@@H](C)O3)cc1,active
10,C[C@@H]1CN([C@H](C)CO)C(=O)Cc2cc(NC(=O)Nc3cccc4ccccc34)ccc2O[C@H]1CN(C)S(=O)(=O)c1ccc(Cl)cc1,inactive
11,C[C@@H]1CCCCO[C@H](CN(C)Cc2ccc3c(c2)OCO3)[C@@H](C)CN([C@@H](C)CO)C(=O)c2cc(NC(=O)Nc3cccc4ccccc34)ccc2O1,active
12,C[C@@H]1CN([C@@H](C)CO)C(=O)c2cc(NC(=O)c3ccccc3)ccc2O[C@@H](C)CCCCO[C@H]1CN(C)Cc1ccccc1,inactive
13,CN(C)CC#Cc1ccc([C@H]2[C@H](CO)N3C(=O)CN(C(=O)CN(C)C)C[C@@H]23)cc1,inactive
14,C=CCOC(=O)[C@@H]1[C@H]2C(=O)O[C@H](c3ccccc3)[C@H](c3ccccc3)N2[C@H](c2ccc(OCCOC(=O)[C@H]3C[C@H]4C(=O)N[C@@H](CCCCNC(C)=O)C(=O)N4[C@H]3c3cccc(OCCO)c3)cc2)[C@@]12C(=O)Nc1ccc(I)cc12,inactive
15,C[C@@H]1CN([C@@H](C)CO)C(=O)c2cc(NS(C)(=O)=O)ccc2O[C@H]1CN(C)C(=O)Nc1ccc(C(F)(F)F)cc1,inactive
16,C[C@@H]1CN([C@@H](C)CO)C(=O)Cc2cc(NC(=O)Cc3cn(C)c4ccccc34)ccc2O[C@@H]1CN(C)Cc1ccc(-c2ccccc2)cc1,active
17,COc1ccc(S(=O)(=O)Nc2ccc3c(c2)C(=O)N([C@@H](C)CO)C[C@H](C)[C@H](CN(C)Cc2ccc(C(F)(F)F)cc2)OCCCC[C@@H](C)O3)cc1,inactive
18,C[C@@H]1CN([C@H](C)CO)C(=O)c2cc(NC(=O)CCC(F)(F)F)ccc2O[C@@H](C)CCCCO[C@@H]1CN(C)Cc1ccncc1,inactive
19,O=C(CN1CCOCC1)N[C@H]1CC[C@H](CCNC(=O)C2CCC2)O[C@H]1CO,inactive
20,CC(C)NC(=O)Nc1ccc2c(c1)C(=O)N([C@H](C)CO)C[C@@H](C)[C@H](CN(C)S(=O)(=O)c1ccccc1)O2,inactive

row,SMILES,cytotoxicity call
1,CCc1nc2ccc(C(=O)NCc3ccc(OC)cc3)cn2c1N(CC)Cc1cccc(Br)c1,inactive
2,COc1ccc2c3c([nH]c2c1)[C@@H](CO)N(C[C@]13CCN(CC1)Cc1cc(ccc1F)F)C(=O)Nc1ccc(cc1)F,inactive
3,Cc1ccc(S(=O)(=O)N(C)C[C@@H]2Oc3cc(Br)ccc3S(=O)(=O)N([C@H](C)CO)C[C@@H]2C)cc1,inactive
4,COc1ccc(NC(=O)Nc2ccc3c(c2)CC(=O)N([C@H](C)CO)C[C@@H](C)[C@H](CN(C)CC2CCCCC2)O3)cc1,inactive
5,C[C@H]1CCCCO[C@@H](CN(C)C(=O)CCC(F)(F)F)[C@@H](C)CN([C@@H](C)CO)C(=O)c2cc(NS(=O)(=O)c3ccccc3)ccc2O1,inactive
6,CC(C)NC(=O)Nc1ccc2c(c1)CC(=O)N([C@H](C)CO)C[C@H](C)[C@@H](CN(C)S(=O)(=O)c1ccccc1)O2,inactive
7,C[C@@H]1CCCCO[C@@H](CN(C)C(=O)Nc2ccccc2)[C@@H](C)CN([C@H](C)CO)C(=O)c2cc(NC(=O)CCCCCC(=O)Nc3ccccc3N)ccc2O1,inactive
8,C[C@@H]1CCCCO[C@@H](CN(C)S(=O)(=O)c2ccc(F)cc2)[C@@H](C)CN([C@H](C)CO)C(=O)c2cc(NC(=O)Nc3ccc4c(c3)OCO4)ccc2O1,inactive
9,COc1ccc(S(=O)(=O)Nc2ccc3c(c2)C(=O)N([C@@H](C)CO)C[C@@H](C)[C@H](CN(C)Cc2ccc(C(F)(F)F)cc2)OCCCC[C@@H](C)O3)cc1,active
10,C[C@@H]1CN([C@H](C)CO)C(=O)c2cc(NS(C)(=O)=O)ccc2O[C@H]1CN(C)C(=O)Nc1ccc(C(F)(F)F)cc1,inactive
11,COc1ccc(NC(=O)Nc2ccc3c(c2)C(=O)N([C@H](C)CO)C[C@H](C)[C@H](CN(C)CC2CCCCC2)OCCCC[C@@H](C)O3)cc1,inactive
12,COc1ccc(NC(=O)Nc2ccc3c(c2)C(=O)N([C@H](C)CO)C[C@@H](C)[C@H](CN(C)Cc2ccc(C(F)(F)F)cc2)OCCCC[C@H](C)O3)cc1,inactive
13,COc1ccc(CN(C)C[C@H]2Oc3ccc(NC(=O)CCCN(C)C)cc3C(=O)N([C@H](C)CO)C[C@H]2C)cc1,inactive
14,Cc1ccc(S(=O)(=O)Nc2ccc3c(c2)C(=O)N([C@H](C)CO)C[C@H](C)[C@H](CN(C)C(=O)c2ccccc2)OCCCC[C@@H](C)O3)cc1,inactive
15,C[C@@H]1CCCCO[C@@H](CN(C)S(C)(=O)=O)[C@@H](C)CN([C@@H](C)CO)C(=O)c2cc(N(C)C)ccc2O1,inactive
16,Cc1cncc2cccc(S(=O)(=O)N[C@H]3CN[C@H](COC(=O)NCCOCCOCCN)C3)c12,inactive
17,NC(=O)c1nnn(Cc2ccccc2)c1N,inactive
18,CCCC#Cc1ccc2c(c1)O[C@@H](CN(C)S(=O)(=O)c1cccc(OC)c1)[C@@H](C)CN([C@H](C)CO)S2(=O)=O,inactive
19,Cc1ccccc1-c1ccc2c(c1)O[C@H](CN(C)C(=O)Nc1ccc(C(F)(F)F)cc1)[C@H](C)CN([C@H](C)CO)S2(=O)=O,inactive
20,Cc1ccc(S(=O)(=O)N(C)C[C@@H]2OCCCC[C@H](C)Oc3ccc(NC(=O)NC4CCCCC4)cc3C(=O)N([C@@H](C)CO)C[C@@H]2C)cc1,inactive
